Assay outcomes deposited in PubChem by several laboratories.
An excerpt weighted towards active compounds, which were near 2.1% of everything screened.
Ba/F3 V617F tox: lowers viability of Ba/F3 cells expressing EpoR and JAK2V617F; ATP luminescence; inhibition, % at 5.6 µM; hit rate 1.1% among 220,000;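 active means inhibition above the campaign mean plus 3 SD over all tested compounds, cut at about 24% in these data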;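 further: cytokine-independent growth of Ba/F3 cells driven by EpoR plus mutant JAK2; 0% = DMSO-treated cells and 100% = JAK inhibitor I control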
BaF3 parental: reduces parental Ba/F3 cell viability, JAK2V617F counter-screen. hit rate 1.1% among 220,000. inhibition, % at 5.6 µM. AID 1486. CellTiter-Glo ATP luminescence;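 active means inhibition above a per-campaign cutoff, the mean inhibition of all tested compounds plus 3 SD, cut at about 27% in these data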;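 further: 0% = DMSO wells and 100% = JAK Inhibitor I control wells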
aSyn UTR inh: MLPCN primary screen, SNCA 5' untranslated region | hit rate 0.82% among 300,000 | alpha-synuclein 5'UTR reporter, inhibitor activity | AID 1813 | inhibition, % (tested at 7.5 µM); in the data active means inhibition above about 60%; inconclusive means no clear call, values can overlap the other calls;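 further: H4 neuroglioblastoma cells stably carrying SNCA 5'UTR luciferase fusion; 0% = DMSO wells and 100% = positive control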
KLF5 inhibitor: inhibitors of KLF5 expression | DLD-1 KLF5 promoter-luciferase reporter, luminescence | inhibition, % at 5 µM | hit rate 0.23% among 290,000 | AID 1700;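 active means inhibition above a per-plate limit of that plate's mean compound inhibition plus 3 SD, cut at about 60% in these data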;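 further: 0% = DMSO wells and 100% = LY294002 at 200 µM; higher means less KLF5 promoter-driven luciferase light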
APP 5UTR inh: APP translation inhibition | inhibition, % at 2 µM | hit rate 0.82% among 190,000 | SH-SY5Y APP 5'UTR-luciferase reporter, luminescence;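 active means inhibition above a set limit, derived from the sample mean plus 3 SD, cut at about 45% in these data; inconclusive means one replicate passes the limit while the other fails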
IEC-6 cytotox: kills IEC-6 intestinal cells in KLF5 counter-screen; IEC-6 cytotoxicity, luminescence viability; inhibition, % at 5 µM; hit rate 0.78% among 290,000; AID 1825; in the data active means inhibition above about 22%;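 further: 0% = plate median of test compound wells and 100% = cytotoxic reference compound wells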
* marks the source's active call; other numbers are inactive results; u = inconclusive; x = no result given.

SMILES | Ba/F3 V617F tox | BaF3 parental | aSyn UTR inh | KLF5 inhibitor | APP 5UTR inh | IEC-6 cytotox
CCOC(=O)c1[nH]c(C)c(C(=O)NCC2CCCO2)c1C (centres undefined) | -2 | 5 | 10 | 11 | -12 | 2
O=C(CCc1ccncc1)NC1CCCc2c1cnn2-c1cc(F)cc(F)c1 (centres undefined) | x | x | 79* | 7 | x | 2
CN1/C(=C\C(=O)c2ccco2)C(C)(C)c2ccccc21 | 72* | 65* | 4 | -6 | -8 | 9
O=[N+]([O-])c1ccc(Oc2c(F)c(F)nc(N3CCCC3)c2F)cc1 | -1 | 5 | 22 | -6 | 83* | 0
COc1ccccc1-c1noc(-c2ccccc2C(=O)NCC2CCCO2)n1 (centres undefined) | x | x | 0 | -15 | x | 3
CCOc1ccc(-c2cc(CCCC(=O)NCc3ccco3)no2)cc1 | -2 | -1 | 73* | -9 | 41 | -1
Cc1cccc(NC(=S)N=Nc2c(O)[nH]c3ccccc23)c1 | -2 | 4 | 53 | -12 | 45* | 38*
COc1c(Cl)cnn(-c2ccccc2)c1=O | -1 | 2 | 4 | -24 | 10 | -2
Cc1ccc(NC(=O)C2(S(=O)(=O)c3ccc(Cl)cc3)CC2)c(Br)c1 | x | x | -4 | -17 | x | 0
N#CC(C#N)=C1C=CC=CN1/C(=C\c1ccco1)C(=O)c1ccc(Br)cc1 | -3 | 2 | x | -6 | 93* | 4
CCCCOc1ccc(C(=O)NCc2ccccn2)cc1 | -2 | 3 | -31 | -11 | 48* | 4
O=C(Nc1cccc2ccccc12)NC(Cc1ccccc1)C(=O)O (centres undefined) | x | x | 24 | -14 | x | 2
COC(=O)c1ccc2nc(NC(=O)CSCC(=O)OCC(=O)c3ccccc3)sc2c1 | 0 | 1 | -73 | -17 | -70 | -2
Cc1cccc(NC(=O)/C=C/c2ccc([N+](=O)[O-])s2)c1 | 3 | -1 | -224 | -10 | 88* | 8
Cc1cnc(C(=O)OCC(=O)NC(C)C)cn1 | -7 | 51* | 2 | -13 | -3 | -2
COc1cccc(NC(=S)/C(=C(\[O-])c2ccc([N+](=O)[O-])cc2)[n+]2ccccc2)c1 | -4 | 3 | -6 | -13 | 4 | -1
Cn1c(-c2ccccc2)cnc1SCC(=O)N1CCCCC1 | 2 | 5 | 83* | -24 | -108 | -3
COc1ccccc1CNC(=O)COC(=O)c1ccccc1-c1ccccc1 | x | x | 9 | x | x | x
CCN(CC)C(=O)Cn1cnc2sc(C)c(S(=O)(=O)N3CCC(C)CC3)c2c1=O | x | x | 11 | -23 | x | -5
O=[N+]([O-])c1cccc(-c2ccc(/C=N/Nc3nc(N4CCCCC4)nc(N4CCCCC4)n3)o2)c1 | -2 | -4 | 73* | -23 | -23 | -5
Fc1ccc(-c2nnc3ccccn23)cc1 | 1 | 81* | -12 | -8 | -4 | 4
Cc1sc(NC(=O)CN(C(=O)c2ccccc2F)C2CCCC2)c(C(N)=O)c1C | x | x | -6 | -5 | x | -4
CCOCCCNC(=O)c1cc2c(s1)-c1ccccc1SC2 | x | x | -25 | 1 | x | 0
CC1(C)Oc2ccc(C(=O)N/N=C/c3ccc(O)cc3)cc2NC1=O | x | x | 7 | -15 | x | 5
C#CC[N+](C)(C)CC#Cc1ccc(C)cc1 | 41* | 37* | 21 | 12 | -4 | -4
SMILES | Ba/F3 V617F tox | BaF3 parental | aSyn UTR inh | KLF5 inhibitor | APP 5UTR inh | IEC-6 cytotox
O=C(C(=O)N1CCN(Cc2ccc3c(c2)OCO3)CC1)c1c[nH]c2ccccc12 | x | x | 21 | -50 | x | -6
CCN(c1ccccc1)S(=O)(=O)c1nnc(NC(=O)c2ccccc2OC)s1 | x | x | -9 | 1 | x | -6
Cc1sc2ncnc(N3CCN(CCOc4ccc(Cl)cc4)CC3)c2c1C | 11 | 31* | -40 | -6 | 3 | 6
COc1cc2nc(N3CCN(c4cc(C)ccc4C)CC3)nc(N)c2cc1OC | x | x | 95* | -38 | x | 10
O=C1c2ccccc2C(=O)c2c1ncn2-c1ccccc1 | 2 | 3 | 70* | -34 | -2 | 0
CC(C)CN(C)Cc1c(C(=O)N2CCc3ccccc3C2)nc2ccc(Cl)cn12 | 2 | 8 | 46 | 12 | -9 | 7
CC(=O)CCC(=O)N1CCC(n2nccc2NC(=O)c2ccccc2C)CC1 | x | x | -24 | -22 | x | -6
CCOc1ccc(Nc2cc(C)c3ccccc3n2)cc1 | x | x | -85 | -27 | x | 2
Cn1c(=O)cc(OCCCC(=O)NC2CCCC2)c2ccccc21 | 51* | 45* | -8 | -45 | -2 | 21
CC(C)CCn1nc(C(=O)Nc2nc3c(s2)CCCC3)c2ccccc2c1=O | -3 | 2 | 68* | -19 | 7 | 9
O=c1oc2ccccc2cc1-c1cn2cccnc2n1 | -2 | 12 | -65 | -205 | -55 | -1
Cc1ccc(C2(C)NC(=O)N(CC(=O)Nc3nc(-c4ccccn4)cs3)C2=O)cc1 (centres undefined) | x | x | 80* | x | x | x
Nc1nc(N)c2cc(Sc3ccc4ccccc4c3)ccc2n1 | 96* | 101* | 96* | 26 | x | 81*
O=C(c1ccco1)N(Cc1cc2ccccc2[nH]c1=O)C1CCCCC1 | -5 | -4 | 13 | 5 | -14 | 2
N=c1c2c(n(Cc3ccc(Cl)c(Cl)c3)c3c1CCC3)CCCC2 | 88* | 76* | 55 | 35 | 12 | -1
COc1ccc(OC)c(NC(=O)Cc2coc3ccc4ccccc4c23)c1 | -3 | 4 | -2 | -15 | 68* | -4
CC(=O)N1CCN(C(=O)c2cc(S(=O)(=O)N3CCCCC3)ccc2Cl)CC1 | x | x | 3 | x | x | x
CCOc1ccccc1NC(=O)CN(c1ccc(OC)cc1)S(=O)(=O)c1c(C)noc1C | 79* | 75* | 59 | -6 | 89* | 2
O=C(Nc1ccccc1)OC1CCC2CC1CCC2OC(=O)Nc1ccccc1 (centres undefined) | -2 | 8 | 27 | -2 | 14 | -3
CC(=O)NS(=O)(=O)c1ccc(NC(=O)CCC2CCCC2)cc1 | 0 | 3 | 7 | -9 | 52* | 5
Cc1ccc(NC(=S)N(CCN(C)C)C(C)c2ccco2)cc1Cl (centres undefined) | 27* | 30* | -4 | -42 | x | -3
COC(=O)c1ccc(/C=N/n2c(C)nc3ccccc3c2=O)cc1 | x | x | -25 | -55 | x | -8
COc1ccc(CCn2nnc(-c3ccc(NC(C)=O)c(Cl)c3)n2)cc1 | -3 | 59* | 16 | -3 | -4 | -6
Cc1c(C(=O)N2CCOCC2)c(S(=O)(=O)Nc2ccc(OC(F)(F)F)cc2)c(C)n1C | x | x | 12 | -15 | x | 1
O=C1c2ccccc2C(=O)C1c1ccnc2ccccc12 | -4 | 1 | 89* | -135 | -146 | 8
